JMJD2C inh = blocks human GASC-1 demethylase activity | Q9H3R0 | GST-JMJD2C(1-420) H3K9me3 demethylation, DELFIA europium | inhibition, % at 2.35 µM | 330,000 tested, 0.069% active;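 active = more than half of a compound's replicate wells show inhibition beyond 50%, single wells judged on their own value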;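 note: signal counts dimethyl H3K9 product captured on neutravidin plate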
Target sequence (Q9H3R0 1-420 limits assumed): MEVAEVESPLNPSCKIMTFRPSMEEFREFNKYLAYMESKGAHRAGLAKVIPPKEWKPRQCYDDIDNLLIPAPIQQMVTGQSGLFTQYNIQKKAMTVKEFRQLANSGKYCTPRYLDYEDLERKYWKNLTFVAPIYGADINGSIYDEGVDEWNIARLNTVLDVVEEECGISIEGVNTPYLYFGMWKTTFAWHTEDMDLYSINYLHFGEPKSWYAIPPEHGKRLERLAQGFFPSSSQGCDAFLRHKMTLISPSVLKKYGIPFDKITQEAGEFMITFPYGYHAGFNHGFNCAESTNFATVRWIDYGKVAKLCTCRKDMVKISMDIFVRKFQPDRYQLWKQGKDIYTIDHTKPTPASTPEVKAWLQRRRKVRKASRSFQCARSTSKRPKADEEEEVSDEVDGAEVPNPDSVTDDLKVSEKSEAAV
ALR inh = inhibitors of human sulfhydryl oxidase ALR; P55789; purified ALR, DTT oxidation, H2O2 HRP-luminol luminescence; inhibition, % (no concentration beside the values); 290,000 tested, 3.8% active; AID 485317;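 active = mean replicate inhibition above about 79%, with every replicate also reaching it, limit read from the data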
Target sequence (P55789 whole entry, looked up): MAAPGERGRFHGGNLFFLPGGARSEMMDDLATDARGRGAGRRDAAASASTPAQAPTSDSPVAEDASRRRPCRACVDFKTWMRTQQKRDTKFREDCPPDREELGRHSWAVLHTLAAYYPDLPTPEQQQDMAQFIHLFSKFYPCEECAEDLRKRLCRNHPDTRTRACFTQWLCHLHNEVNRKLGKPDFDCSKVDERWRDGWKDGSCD
PfM18AAP inh-1 = blocks P. falciparum M18 aspartyl aminopeptidase; inhibition, % at 7.35 µM; 290,000 tested, 1.2% active; AID 1822; recombinant PfM18AAP, H-Glu-NHMec fluorogenic cleavage;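 active = inhibition above the campaign mean inhibition over all tested compounds plus 3 SD, cut at about 28% in these data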
Granule exo inh = lytic granule exocytosis inhibition; AID 651702; TALL-104 LAMP-1 surface exposure, flow cytometry; cells stimulated with thapsigargin and PMA; 360,000 tested, 0.66% active; inhibition, % at 10 µM;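 active = inhibition above about 55%, limit read from the data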
MIN6 prolif = induces beta-cell replication in MIN6 cells; MIN6 cells proliferation, ATPlite luminescence, 48 h; cells starved in 0.2% serum; 100% = growth in 10% serum; proliferation, % at 10 µM; 330,000 tested, 0.29% active;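 active = compounds whose signal lies at least 3.5 SD above the mean of all wells on their plate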
SMARCA2 act = activators of SMARCA2 function | MG213 cells, MMTV-luciferase reporter, dexamethasone, overnight | activation, % at 9.1 µM | 370,000 tested, 1% active | AID 652017; in the data active = activation above about 7.8%
PfM18AAP inh-2 = confirmation of Plasmodium falciparum M18 aspartyl aminopeptidase inhibitors; inhibition, % at 7.35 µM; AID 2170; 2,400 tested, 28% active; shares compounds with PfM18AAP inh-1; recombinant PfM18AAP, H-Glu-NHMec fluorogenic cleavage;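 active = mean inhibition over replicate wells above the hit cutoff set for the earlier primary screen, cut at about 29% in these data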
CTSL1 counter = counter-screen for PFM18AAP inhibitors: confirmation of human cathepsin L inhibitors. shares compounds with PfM18AAP inh-1. purified cathepsin L1, Z-Leu-Arg-MCA fluorescence. inhibition, % at 5.96 µM. 2,400 tested, under 10 active. AID 2178;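 active = average inhibition across replicates above the hit cutoff set in the earlier primary screen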
Hits are given with their value. Hits are enriched below; roughly 5.4% of the tested compounds scored in any of these assays.

`O=C(NCCc1ccccc1F)c1cc2ccccn2n1` gave SMARCA2 act inactive.
CC(NCc1cccc(OCc2ccccc2)c1)C(O)c1ccccc1 (configuration not stated) was read as JMJD2C inh inactive, ALR inh inactive, PfM18AAP inh-1 inactive, Granule exo inh inactive, MIN6 prolif inactive and SMARCA2 act inactive.
Screening NNc1ccc2c(C(F)(F)F)cc(C(F)(F)F)nc2n1 returned JMJD2C inh inactive, ALR inh inactive, PfM18AAP inh-1 45, Granule exo inh inactive, MIN6 prolif inactive, SMARCA2 act inactive, PfM18AAP inh-2 inactive and CTSL1 counter inactive.
`CC1(C)OC(C)(C)/C(=C/Nc2ccc(O)cc2)C1=O` gave JMJD2C inh inactive, ALR inh 99.1, PfM18AAP inh-1 42.8, Granule exo inh inactive, MIN6 prolif inactive, SMARCA2 act inactive, PfM18AAP inh-2 inactive and CTSL1 counter inactive.
For O=C(Nn1c(O)c(C=C2N=c3ccccc3=N2)sc1=S)c1ccccc1 the results were JMJD2C inh inactive, ALR inh inactive, PfM18AAP inh-1 55.9, Granule exo inh inactive, MIN6 prolif inactive, SMARCA2 act inactive, PfM18AAP inh-2 inactive and CTSL1 counter inactive.
For Cc1cc(C)cc(NC(=O)NNC(=O)c2cc3occc3[nH]2)c1 the results were JMJD2C inh inactive, ALR inh inactive, PfM18AAP inh-1 55.6, Granule exo inh inactive, MIN6 prolif inactive, SMARCA2 act inactive, PfM18AAP inh-2 inactive and CTSL1 counter inactive.
For COc1ccc(-c2nnc(SCC(=O)Nc3cccc4ccccc34)n2Cc2ccco2)cc1 the results were SMARCA2 act inactive.
`COc1ccc(-c2nnc(SCc3cccc(F)c3)n2-c2ccccc2)cc1` gave SMARCA2 act inactive.
O=C(NNc1nc2ccccc2nc1C(F)(F)F)c1ccccc1 was read as JMJD2C inh inactive, ALR inh 97.9, PfM18AAP inh-1 34.3, Granule exo inh inactive, MIN6 prolif inactive, SMARCA2 act inactive, PfM18AAP inh-2 inactive and CTSL1 counter inactive.
O=C1c2ccccc2C(=O)N1CCSc1ncn[nH]1 was read as JMJD2C inh inactive, ALR inh inactive, PfM18AAP inh-1 inactive, Granule exo inh inactive, MIN6 prolif inactive and SMARCA2 act inactive.
Screening O=C(Nc1ccccc1)Nc1c(-c2ccc(F)cc2)nc2ncccn12 returned SMARCA2 act inactive.
CC(=O)Nc1ccc(S(=O)(=O)Nn2cnnc2)cc1 was read as JMJD2C inh inactive, ALR inh inactive, PfM18AAP inh-1 37, Granule exo inh inactive, MIN6 prolif inactive, SMARCA2 act inactive, PfM18AAP inh-2 36 and CTSL1 counter inactive.
Screening COc1ccc(C(=O)Nc2cccc(NC(C)=O)c2)cc1 returned Granule exo inh inactive and SMARCA2 act inactive.
For COc1ccc(-c2csc(C(C)(O)c3cccc(F)c3)n2)cn1 (configuration not stated) the results were Granule exo inh inactive and SMARCA2 act inactive.
`Cc1ccc2nc(-c3ccccc3)c(-c3ccccc3)nc2c1` gave JMJD2C inh inactive, ALR inh inactive, PfM18AAP inh-1 inactive, Granule exo inh inactive, MIN6 prolif inactive and SMARCA2 act inactive.
`CN1C(=O)[C@@]2(O[C@H]3C=CC=CN3C3=C2C(=O)CCC3)c2cccc(Br)c21` gave SMARCA2 act inactive.
CCCCOCCCNC(=O)C[C@H]1C[C@@]2(C(=O)OC)C(=C[C@H](COCc3ccccc3)O[C@@H]2C)N(Cc2ccc(Cl)cc2Cl)C1=O was read as SMARCA2 act inactive.
For COc1cc(C2C(C#N)=C(N)OC3=C2C(=O)CCC3)cc2c1OCO2 (configuration not stated) the results were JMJD2C inh inactive, PfM18AAP inh-1 34, Granule exo inh inactive, MIN6 prolif inactive, SMARCA2 act inactive, PfM18AAP inh-2 inactive and CTSL1 counter inactive.
Screening C[C@H](O)[C@@H]1C(=O)N2CCc3c([nH]c4c(-c5ccccc5)cccc34)[C@@H]2C[C@@H]1N(C)C(=O)OCc1ccccc1 returned SMARCA2 act inactive.
Cc1ccc(S(=O)(=O)N/N=C/c2ccc(O)c(O)c2)cc1[N+](=O)[O-] was read as JMJD2C inh inactive, ALR inh 99.1, PfM18AAP inh-1 53.7, Granule exo inh inactive, MIN6 prolif inactive, SMARCA2 act inactive, PfM18AAP inh-2 44.7 and CTSL1 counter inactive.
`Cc1cc(=O)[nH]c(SCC(=O)NCCc2ccccc2)n1` gave JMJD2C inh inactive, ALR inh inactive, PfM18AAP inh-1 inactive, Granule exo inh inactive, MIN6 prolif inactive and SMARCA2 act inactive.
For Cc1cc(NC(=O)CSc2nnc(Cc3ccccc3)o2)no1 the results were JMJD2C inh inactive, ALR inh inactive, PfM18AAP inh-1 40.3, Granule exo inh inactive, MIN6 prolif inactive, SMARCA2 act inactive, PfM18AAP inh-2 inactive and CTSL1 counter inactive.
CN1CCN(C(=S)c2ccc(Br)cc2)CC1 was read as JMJD2C inh inactive, PfM18AAP inh-1 47.3, Granule exo inh inactive, MIN6 prolif inactive, SMARCA2 act inactive, PfM18AAP inh-2 inactive and CTSL1 counter inactive.
Cn1c(Cc2cccs2)nnc1SCC(=O)Nc1ccc(OCc2ccccc2)cc1 was read as SMARCA2 act inactive.
CC(Sc1nc(C(C)(C)C)cc(-c2ccccc2)c1C#N)C(=O)Nc1ccccc1 (configuration not stated) was read as JMJD2C inh inactive, ALR inh inactive, PfM18AAP inh-1 33.1, Granule exo inh inactive, MIN6 prolif inactive, SMARCA2 act inactive, PfM18AAP inh-2 inactive and CTSL1 counter inactive.
COC(=O)[C@]12C[C@H](CC(=O)NCCC(C)C)C(=O)N(Cc3ccccc3)C1=C[C@H](COCc1ccccc1)O[C@@H]2C was read as SMARCA2 act inactive.
For CCc1nccn1C(=O)c1cnn2c(C(F)F)cc(-c3ccccc3)nc12 the results were JMJD2C inh inactive, ALR inh inactive, PfM18AAP inh-1 inactive and MIN6 prolif inactive.
`CCCn1cnc2c(=S)nc(N)[nH]c21` gave JMJD2C inh inactive, ALR inh inactive, PfM18AAP inh-1 57, Granule exo inh inactive, MIN6 prolif inactive, SMARCA2 act inactive, PfM18AAP inh-2 inactive and CTSL1 counter inactive.
CC(O)(c1ccccc1)c1nc(-c2ccncc2)cs1 (configuration not stated) was read as Granule exo inh inactive and SMARCA2 act inactive.

Assay outcomes deposited in PubChem BioAssay by several laboratories.
